Laboratory results as given in PubChem BioAssay (NCATS).
Records with an inconclusive call do not appear. Active and inactive are the calls of the source. Calls come from the whole dose curve; as a rule, active = well fitted activation curve with a large enough effect; inconclusive = small, poorly fitted or top-dose-only effect; inactive = no such curve, though single readings can be large or run the other way.

The molecules below were run against Rap guanine nucleotide exchange factor 3 (Homo sapiens) (UniProt O95398) (assay: Confirmatory qHTS for agonist of cAMP-regulated guanine nucleotide exchange factor 3 (EPAC1) (AID 1645881;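 note: EPAC1 catalysed release of BODIPY-GDP from Rap1B seen as fluorescence loss; 100% = effect of cAMP agonist control; nearly all actives have a fitted effect of over 75% in size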)). Conditions: EPAC1 Rap1B BODIPY-GDP exchange fluorescence; series mostly up to 154 µM; activation: at the top concentration.
Chain of Rap guanine nucleotide exchange factor 3 (Homo sapiens) (O95398 whole entry, looked up): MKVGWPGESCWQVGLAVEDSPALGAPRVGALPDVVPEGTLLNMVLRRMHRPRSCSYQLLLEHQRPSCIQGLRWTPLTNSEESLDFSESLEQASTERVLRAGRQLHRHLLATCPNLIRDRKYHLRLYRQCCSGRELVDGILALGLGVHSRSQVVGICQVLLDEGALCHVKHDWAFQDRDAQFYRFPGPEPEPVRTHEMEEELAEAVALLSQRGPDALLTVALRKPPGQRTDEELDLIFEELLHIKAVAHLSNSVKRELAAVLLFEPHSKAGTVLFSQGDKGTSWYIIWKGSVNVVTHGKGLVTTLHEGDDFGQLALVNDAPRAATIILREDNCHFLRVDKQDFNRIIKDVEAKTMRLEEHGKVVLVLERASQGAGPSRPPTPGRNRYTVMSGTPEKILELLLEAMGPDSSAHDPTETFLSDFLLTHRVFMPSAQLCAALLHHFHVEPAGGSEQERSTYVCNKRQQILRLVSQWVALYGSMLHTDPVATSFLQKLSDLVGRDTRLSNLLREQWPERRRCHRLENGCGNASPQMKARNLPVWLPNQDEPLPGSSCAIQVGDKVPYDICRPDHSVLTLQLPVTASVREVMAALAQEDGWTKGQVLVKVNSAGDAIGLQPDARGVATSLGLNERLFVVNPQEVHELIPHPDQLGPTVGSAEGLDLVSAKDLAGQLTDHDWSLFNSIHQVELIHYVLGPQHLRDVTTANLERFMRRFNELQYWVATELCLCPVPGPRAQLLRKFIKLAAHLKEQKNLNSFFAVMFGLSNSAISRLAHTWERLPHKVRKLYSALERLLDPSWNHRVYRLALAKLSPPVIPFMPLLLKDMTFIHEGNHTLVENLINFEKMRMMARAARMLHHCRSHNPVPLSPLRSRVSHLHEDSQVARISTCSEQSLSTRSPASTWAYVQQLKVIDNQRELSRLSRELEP

Compound | activation
O=C(O)c1ccc(N=N/C(=N\Nc2ccc(C(=O)O)cc2)c2ccccc2)cc1 | -11.1% (inactive)
CCCCn1nnnc1C(c1cc2ccccc2o1)N1CCN(c2ncccc2C#N)CC1 (centres undefined) | 9.69% (inactive)
CCCCc1ccc(NC(=O)CN2C(=O)C3CCCCC3C2=O)cc1 (centres undefined) | 6.98% (inactive)
COc1ccc(NC(=O)c2cccnc2NCCc2ccccc2)cc1 | 14.9% (inactive)
O=C(CN1C(=O)/C(=C2/SC(=S)N(CCS(=O)(=O)O)C2=O)c2ccccc21)Nc1cccc(Br)c1 | 15.8% (inactive)

Each molecule was assayed against Rap guanine nucleotide exchange factor 4 (Homo sapiens) (UniProt Q8WZA2) (assay: Confirmatory qHTS for agonist of cAMP-regulated guanine nucleotide exchange factor 4 (EPAC2) (AID 1645884;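 note: nucleotide exchange releases bodipy-GDP from Rap1 and this lowers its fluorescence; nearly all actives have a fitted effect of over 65% in size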; note: potency is the fitted concentration of half-maximal effect; for activation: % is set by controls: 0 for no effect and ±100 for the full control effect)). Conditions: EPAC2 GEF activity, Rap1B-BODIPY-GDP fluorescence; series mostly up to 154 µM; activation: at the top concentration.
Chain of Rap guanine nucleotide exchange factor 4 (Homo sapiens) (Q8WZA2 whole entry, looked up): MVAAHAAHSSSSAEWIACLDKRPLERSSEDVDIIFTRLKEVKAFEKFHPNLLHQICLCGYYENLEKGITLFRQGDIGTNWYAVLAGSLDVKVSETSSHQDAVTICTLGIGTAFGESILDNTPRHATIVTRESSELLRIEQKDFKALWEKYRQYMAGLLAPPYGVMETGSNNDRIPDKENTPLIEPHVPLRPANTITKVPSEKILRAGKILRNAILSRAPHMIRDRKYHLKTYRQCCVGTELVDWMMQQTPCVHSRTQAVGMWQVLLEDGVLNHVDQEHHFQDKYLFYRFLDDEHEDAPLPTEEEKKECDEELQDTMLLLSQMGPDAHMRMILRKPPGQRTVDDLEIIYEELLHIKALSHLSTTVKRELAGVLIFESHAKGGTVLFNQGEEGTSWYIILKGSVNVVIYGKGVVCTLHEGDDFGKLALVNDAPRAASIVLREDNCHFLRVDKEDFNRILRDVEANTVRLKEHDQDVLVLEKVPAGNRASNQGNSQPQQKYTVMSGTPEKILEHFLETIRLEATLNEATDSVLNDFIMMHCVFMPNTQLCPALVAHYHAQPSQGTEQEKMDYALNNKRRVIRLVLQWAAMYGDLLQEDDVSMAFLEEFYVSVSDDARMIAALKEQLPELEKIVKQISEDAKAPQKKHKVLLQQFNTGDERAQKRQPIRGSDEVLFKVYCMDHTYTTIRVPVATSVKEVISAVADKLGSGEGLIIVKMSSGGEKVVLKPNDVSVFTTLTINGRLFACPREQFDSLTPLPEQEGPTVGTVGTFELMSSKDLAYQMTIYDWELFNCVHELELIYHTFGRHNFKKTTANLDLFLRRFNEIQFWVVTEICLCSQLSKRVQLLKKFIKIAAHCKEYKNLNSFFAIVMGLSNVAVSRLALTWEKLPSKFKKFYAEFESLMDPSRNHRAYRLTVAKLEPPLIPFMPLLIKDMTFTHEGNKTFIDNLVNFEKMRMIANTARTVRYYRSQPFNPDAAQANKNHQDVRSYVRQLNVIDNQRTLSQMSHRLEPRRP

Compound | activation | Potency
COc1ccccc1[C@@]1(C)ON(c2ccccc2C(F)(F)F)C1=O | 3.47% (inactive) | –
FC(F)(F)C1=Nc2cccc3cccc(c23)N1 | 0.636% (inactive) | –
O=C(NC1CC1)C1CCN(S(=O)(=O)c2cc([N+](=O)[O-])ccc2Cl)CC1 | -2.45% (inactive) | –
Cc1ccccc1C(=O)Nc1ccccc1N1CCCCC1 | 0% (inactive) | –
Cc1cccc(NC(=O)CNC(=O)CCc2nc3sc4c(c3c(=O)[nH]2)CCCC4)c1C | 0% (inactive) | –
O=C(CSc1nnc(-c2ccco2)c(-c2ccco2)n1)c1ccccc1 | 0.693% (inactive) | –
C/C(=N/NS(=O)(=O)c1ccc(C(C)(C)C)cc1)c1ccc2c(c1)OCO2 | 7.62% [at 17.1 µM, percent relative to cAMP agonist control] (inactive) | –
CN1CCc2nc3sc(C(=O)C45CC6CC(CC(C6)C4)C5)c(N)c3cc2C1 | – | 100 µM (active)
COCCNc1nc(Oc2cccc(F)c2)c2sccc2n1 | 12.3% (inactive) | –
CCN1CC=C2C(C#N)=C(N)C(C#N)(C#N)C(CCc3ccccc3)C2C1 (centres undefined) | – | 50.1 µM (active)
CCCCOC(=O)CCn1c(=S)oc2ccccc21 | 11.9% (inactive) | –
CC(C)=CCc1c(O)cc(O)c2c1OC(c1ccc(O)cc1)CC2=O (centres undefined) | 10.4% (inactive) | –
CC(C)C[C@H]1COCCS(=O)(=O)N1Cc1ccc(Cl)c(Cl)c1 | 1.63% [at 17.1 µM, percent relative to cAMP agonist control] (inactive) | –
CCC(C)(C)c1ccc(Oc2ccc(N)cc2)cc1 | -7.61% (inactive) | –
O=C(NC1(O)C(=O)c2ccccc2C1=O)c1ccccc1 | -2.44% (inactive) | –
C=Cc1ccc(CC2(C)C(=O)Nc3ccc(Cl)cc32)cc1 (centres undefined) | 9.02% [at 17.1 µM, percent relative to cAMP agonist control] (inactive) | –
Cc1cc2c(C)nc(N/N=C/c3ccc(F)cc3)nc2o1 | -13.6% (inactive) | –
Cc1cc(C)c2c(CN3CCC(C)CC3)cc(=O)oc2c1 | -1.95% [at 17.1 µM, percent relative to cAMP agonist control] (inactive) | –
Cn1c(=O)c2c(nc(NCCc3ccccc3)n2CC(=O)NCCc2ccccc2)n(C)c1=O | -16.8% (inactive) | –
CCCCC(=O)N(C)c1c(CC)nc2c(OCc3ccc(C(F)(F)F)cc3)cccn12 | 3.08% [at 17.1 µM, percent relative to cAMP agonist control] (inactive) | –

Compound | activation | Potency
CC(C)=CCC[C@H](C)C[C@@H]1Cc2[nH][nH]c(=O)c2[C@H](c2ccc(F)cc2)O1 | -56.8% (inactive) | –
CCCCn1c(N)c(N(CCOC)C(=O)c2ccc(-c3ccc(C(C)=O)cc3)o2)c(=O)[nH]c1=O | 11% (inactive) | –
O=c1cc(CN2CCN(S(=O)(=O)c3cccc(Cl)c3)CC2)c2ccc(O)cc2o1 | 0.108% (inactive) | –
O=C1NC[C@H](Cc2ccc(O)cc2)N(C[C@@H]2CCCN2C[C@H](Cc2ccc(O)cc2)N2C[C@H](Cc3ccccc3)N(CC3CCCCCC3)C(=O)C2=O)C1=O | -13.4% (inactive) | –
CCCCC1CC2=C(C(=O)OC(C)(C)O2)C(c2ccc(Cl)cc2)O1 (centres undefined) | 3.97% (inactive) | –
COc1cc(/C=C/C(=O)c2ccc3c(c2)OCCO3)cc(Br)c1OCC(=O)N(C)C | 2.86% (inactive) | –
CCOc1ccccc1NC(=O)C1COc2ccccc2O1 (centres undefined) | 21.2% (inactive) | –
CCOc1ccc(S(=O)(=O)Nc2nc3ccccc3nc2-n2ccc(=NC(=O)c3cccs3)cc2)cc1 | 15% (inactive) | –
COc1cc(NC(=O)c2ccccc2NS(=O)(=O)c2ccc(Cl)s2)cc(OC)c1 | 0% (inactive) | –
O=[N+]([O-])c1ccc(C=NNc2ccc(S(=O)(=O)O)cc2)cc1 | -6.29% [at 17.1 µM, percent relative to cAMP agonist control] (inactive) | –
Cc1cc2c(N)cccc2nn1 | -8.34% (inactive) | –
Cc1cc(NC2=CC(=O)C(=O)c3ccccc32)no1 | -6.46% (inactive) | –
N#C/C(=C(/O)c1ccccc1F)c1nc2cc(C(F)(F)F)ccc2s1 | 1.01% [at 17.1 µM, percent relative to cAMP agonist control] (inactive) | –
C/C=C\C=C/C(=O)Nc1cccc(C2=NOC3(C2)C[C@H](C(N)=O)N(C(=O)c2ccc(OC)cc2)C3)c1 (some centres undefined) | -3.61% (inactive) | –
O=C(O)c1ccc(N=N/C(=N\Nc2ccc(C(=O)O)cc2)c2ccccc2)cc1 | -13% [at 17.1 µM, percent relative to cAMP agonist control] (inactive) | –
CCCCn1nnnc1C(c1cc2ccccc2o1)N1CCN(c2ncccc2C#N)CC1 (centres undefined) | 8.35% [at 17.1 µM, percent relative to cAMP agonist control] (inactive) | –
CCCCc1ccc(NC(=O)CN2C(=O)C3CCCCC3C2=O)cc1 (centres undefined) | 0.0357% (inactive) | –
COc1ccc(NC(=O)c2cccnc2NCCc2ccccc2)cc1 | 13.9% (inactive) | –
O=C(CN1C(=O)/C(=C2/SC(=S)N(CCS(=O)(=O)O)C2=O)c2ccccc21)Nc1cccc(Br)c1 | 3.35% (inactive) | –
